This is part of a sample that, as a whole, favours compounds with a hit. Of some 83,000 tested, about 20% had one in any assay.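 Testing used 96-well plates and a 48-hour single-concentration exposure. Example: -40 means 40% of the starting cells died.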 A number with no mark means an inactive call. The source made the active and inactive calls. The calls were made as follows: active = growth percent below 10; inactive = the rest.

This test relates to UACC-257 melanoma. Nature of the test: NCI-60 one-dose screen, 48 h (100 = growth as untreated, 0 = no growth, -100 = all killed). The following applies: 10 µM unless noted.
In the case of `COc1ccc(/C=C(/C(=O)N2CCCCC2)c2cc(OC)c(OC)c(OC)c2)cc1`, the growth was 75%.
In the case of `COc1ccc(OC)c(Cn2cc3c(c2)-c2oncc2CC3)c1` it was 60.5%; in that of `COc1ccc(CN2C(=O)/C(=C\C(=O)c3ccc(OCCN4CCCCC4)cc3)c3ccccc32)cc1`, 99%; in that of `COc1ccc(/C=C2\SC(=O)N(Cc3cc(=O)oc4ccc(OC)cc34)C2=O)cc1`, 100%.
As for `O=c1oc2ccc3ccccc3c2cc1-c1ccnc2[nH]c(=S)[nH]c(=O)c12`, the figure is 98.9%.
As for `O=C(O)c1occ(Cl)c1Cl`, the figure is 108%; as for `COc1ccc(Cn2cc3c(c2-c2ccccc2)CCc2cnoc2-3)cc1OC`, 61.9%; as for `CCCCN(CCCC)CC(O)CN(CC)CC` (stereo not given), 105%.
For `O=C(/C=C/c1c[nH]c2ccccc12)c1cc2ccccc2o1`, the growth is 98.4%.
As for `COc1ccc2sc(-n3nc4nc5n(c(=O)c4c3N)-c3ccccc3Sc3ccccc3-5)nc2c1`, the figure is 89.6%; as for `CCOC(=O)NNc1[nH]c(-c2ccc(OC)cc2)cc1C#N`, 92.5%.
In the case of `COc1ccc(-c2cn3ccnc3c(-c3ccc4ncn(C5CCCCC5)c4c3)n2)cc1` it was 73.7%; in that of `CCOC(=O)C1=NN(c2ccccc2)C2=NC(=O)/C(=C\c3cn(-c4ccccc4)nc3-c3cc4ccccc4o3)C(=O)N12`, 102%; in that of `O=C(/C=C1\C(=O)N(Cc2ccc([N+](=O)[O-])cc2)c2ccccc21)c1ccc(OCCN2CCCCC2)cc1`, -4.94% (active).
In the case of `NNC(=S)N1N=C(c2cc3ccccc3o2)CC1c1c[nH]c2ccccc12` (stereo not given) it was 64.2%.

For the origin of these results see PubChem BioAssay (NCI).
